How the values were obtained:
[1] = molecular target: T1, Serine/threonine-protein kinase TBK1 (Homo sapiens) (UniProt Q9UHD2); settings: at 1 µM;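 note: values are mean inhibition of TBK1, screened as part of the GSK published kinase inhibitor set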
T1 sequence (whole entry): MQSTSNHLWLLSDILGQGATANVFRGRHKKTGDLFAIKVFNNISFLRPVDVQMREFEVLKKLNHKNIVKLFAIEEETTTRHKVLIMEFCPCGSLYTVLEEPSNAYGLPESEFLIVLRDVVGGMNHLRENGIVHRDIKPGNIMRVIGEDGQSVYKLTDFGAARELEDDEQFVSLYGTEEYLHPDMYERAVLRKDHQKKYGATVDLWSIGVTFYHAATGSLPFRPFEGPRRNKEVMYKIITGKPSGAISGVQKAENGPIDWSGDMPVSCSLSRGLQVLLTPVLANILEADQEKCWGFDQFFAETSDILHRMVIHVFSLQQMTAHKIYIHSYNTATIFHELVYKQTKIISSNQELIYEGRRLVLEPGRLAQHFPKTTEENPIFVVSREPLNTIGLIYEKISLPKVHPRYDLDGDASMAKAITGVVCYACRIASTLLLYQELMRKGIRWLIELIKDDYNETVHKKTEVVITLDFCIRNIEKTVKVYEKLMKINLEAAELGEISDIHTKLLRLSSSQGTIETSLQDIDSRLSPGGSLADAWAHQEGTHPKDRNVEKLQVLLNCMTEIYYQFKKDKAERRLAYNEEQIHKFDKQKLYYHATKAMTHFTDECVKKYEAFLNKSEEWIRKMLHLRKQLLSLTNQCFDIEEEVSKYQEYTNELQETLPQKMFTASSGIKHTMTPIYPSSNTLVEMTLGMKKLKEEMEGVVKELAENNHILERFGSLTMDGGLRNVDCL

[2] = molecular target: T2, Testis-specific serine/threonine-protein kinase 1 (Homo sapiens) (UniProt Q9BXA7); settings: at 0.1 µM
T2 sequence (whole entry): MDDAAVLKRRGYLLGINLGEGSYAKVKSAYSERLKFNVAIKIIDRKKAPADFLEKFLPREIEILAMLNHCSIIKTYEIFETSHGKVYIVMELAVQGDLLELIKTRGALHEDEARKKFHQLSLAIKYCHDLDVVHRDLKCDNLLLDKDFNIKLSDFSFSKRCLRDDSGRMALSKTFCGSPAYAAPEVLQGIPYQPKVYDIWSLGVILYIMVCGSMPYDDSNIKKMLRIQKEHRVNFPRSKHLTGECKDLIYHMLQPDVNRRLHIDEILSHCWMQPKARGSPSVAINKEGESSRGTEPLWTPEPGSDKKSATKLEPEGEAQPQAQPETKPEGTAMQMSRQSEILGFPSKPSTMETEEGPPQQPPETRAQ

[3] = molecular target: T2, Testis-specific serine/threonine-protein kinase 1 (Homo sapiens); settings: at 1 µM
[4] = molecular target: T3, Testis-specific serine/threonine-protein kinase 2 (Homo sapiens) (UniProt Q96PF2); settings: at 0.1 µM
T3 sequence (whole entry): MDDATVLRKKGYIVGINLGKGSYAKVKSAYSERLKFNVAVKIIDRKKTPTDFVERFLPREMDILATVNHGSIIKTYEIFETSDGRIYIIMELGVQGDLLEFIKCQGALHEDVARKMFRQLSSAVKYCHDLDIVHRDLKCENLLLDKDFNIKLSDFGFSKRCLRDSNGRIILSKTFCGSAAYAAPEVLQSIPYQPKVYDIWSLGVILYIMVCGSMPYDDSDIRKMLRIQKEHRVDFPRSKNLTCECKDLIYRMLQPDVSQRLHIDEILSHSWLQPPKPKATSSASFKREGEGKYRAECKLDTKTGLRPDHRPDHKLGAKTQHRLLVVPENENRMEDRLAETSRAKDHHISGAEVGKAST

[5] = molecular target: T3, Testis-specific serine/threonine-protein kinase 2 (Homo sapiens); settings: at 1 µM
[6] = molecular target: Casein kinase I isoform alpha (Homo sapiens) (UniProt P48729); settings: at 0.1 µM
[7] = molecular target: Casein kinase I isoform alpha (Homo sapiens) (UniProt P48729); settings: at 1 µM
[8] = molecular target: Casein kinase I isoform gamma-1 (Homo sapiens) (UniProt Q9HCP0); settings: at 0.1 µM
[9] = molecular target: Casein kinase I isoform gamma-1 (Homo sapiens) (UniProt Q9HCP0); settings: at 1 µM
[10] = molecular target: Casein kinase I isoform gamma-2 (Homo sapiens) (UniProt P78368); settings: at 0.1 µM
[11] = molecular target: Casein kinase I isoform gamma-2 (Homo sapiens) (UniProt P78368); settings: at 1 µM
[12] = molecular target: Casein kinase I isoform gamma-3 (Homo sapiens) (UniProt Q9Y6M4); settings: at 0.1 µM
[13] = molecular target: Casein kinase I isoform gamma-3 (Homo sapiens) (UniProt Q9Y6M4); settings: at 1 µM
[14] = molecular target: Cyclin-dependent kinase 1 (Homo sapiens) (UniProt P06493); settings: at 0.1 µM
[15] = molecular target: Cyclin-dependent kinase 1 (Homo sapiens) (UniProt P06493); settings: at 1 µM
[16] = molecular target: Cyclin-dependent kinase 2 (Homo sapiens) (UniProt P24941); settings: at 0.1 µM
[17] = molecular target: Cyclin-dependent kinase 2 (Homo sapiens) (UniProt P24941); settings: at 1 µM
[18] = molecular target: Cyclin-dependent kinase 2 (Homo sapiens) (UniProt P24941); settings: at 0.1 µM; remark: listed apart in the source
[19] = molecular target: Cyclin-dependent kinase 2 (Homo sapiens) (UniProt P24941); settings: at 1 µM; remark: listed apart in the source
[20] = molecular target: CDK3/Cyclin E (Homo sapiens) (UniProt P24864+Q00526); settings: at 0.1 µM;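 note: reported percentages are mean inhibition values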
Sequence of CDK3/Cyclin E (Homo sapiens) (P24864 whole entry, looked up): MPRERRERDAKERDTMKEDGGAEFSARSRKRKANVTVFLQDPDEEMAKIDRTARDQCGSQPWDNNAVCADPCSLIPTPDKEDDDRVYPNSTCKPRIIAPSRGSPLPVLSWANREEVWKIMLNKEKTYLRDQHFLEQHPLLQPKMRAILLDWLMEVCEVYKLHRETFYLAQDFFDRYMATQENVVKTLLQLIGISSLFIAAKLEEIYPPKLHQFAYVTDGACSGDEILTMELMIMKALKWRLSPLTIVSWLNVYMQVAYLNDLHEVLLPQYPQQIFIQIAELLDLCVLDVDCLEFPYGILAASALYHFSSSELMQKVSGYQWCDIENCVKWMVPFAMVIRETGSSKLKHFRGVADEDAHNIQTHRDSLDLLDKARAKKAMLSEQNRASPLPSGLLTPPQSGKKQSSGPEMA
Sequence of CDK3/Cyclin E (Homo sapiens) (Q00526 whole entry, looked up): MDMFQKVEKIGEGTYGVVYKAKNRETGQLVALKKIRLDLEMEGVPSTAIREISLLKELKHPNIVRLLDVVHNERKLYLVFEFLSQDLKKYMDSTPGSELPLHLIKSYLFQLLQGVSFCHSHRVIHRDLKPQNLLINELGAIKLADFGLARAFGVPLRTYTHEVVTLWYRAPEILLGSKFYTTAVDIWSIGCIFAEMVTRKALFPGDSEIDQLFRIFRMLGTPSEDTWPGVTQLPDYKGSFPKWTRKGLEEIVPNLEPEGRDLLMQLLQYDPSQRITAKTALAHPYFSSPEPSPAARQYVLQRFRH

Sequence of Casein kinase I isoform gamma-3 (Homo sapiens) (Q9Y6M4 whole entry, looked up, canonical isoform): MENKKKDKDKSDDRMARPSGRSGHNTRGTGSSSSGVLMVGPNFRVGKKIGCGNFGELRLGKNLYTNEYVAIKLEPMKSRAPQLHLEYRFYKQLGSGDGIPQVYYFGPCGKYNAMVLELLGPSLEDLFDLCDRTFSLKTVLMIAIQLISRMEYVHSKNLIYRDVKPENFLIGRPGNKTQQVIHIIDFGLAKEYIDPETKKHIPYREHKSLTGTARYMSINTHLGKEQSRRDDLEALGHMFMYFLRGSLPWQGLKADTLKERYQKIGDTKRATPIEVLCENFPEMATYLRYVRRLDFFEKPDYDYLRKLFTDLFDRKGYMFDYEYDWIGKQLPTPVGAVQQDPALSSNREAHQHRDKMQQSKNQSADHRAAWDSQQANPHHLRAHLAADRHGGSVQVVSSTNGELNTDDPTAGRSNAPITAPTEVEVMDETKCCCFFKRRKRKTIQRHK
Sequence of Casein kinase I isoform alpha (Homo sapiens) (P48729 2-337 limits assumed): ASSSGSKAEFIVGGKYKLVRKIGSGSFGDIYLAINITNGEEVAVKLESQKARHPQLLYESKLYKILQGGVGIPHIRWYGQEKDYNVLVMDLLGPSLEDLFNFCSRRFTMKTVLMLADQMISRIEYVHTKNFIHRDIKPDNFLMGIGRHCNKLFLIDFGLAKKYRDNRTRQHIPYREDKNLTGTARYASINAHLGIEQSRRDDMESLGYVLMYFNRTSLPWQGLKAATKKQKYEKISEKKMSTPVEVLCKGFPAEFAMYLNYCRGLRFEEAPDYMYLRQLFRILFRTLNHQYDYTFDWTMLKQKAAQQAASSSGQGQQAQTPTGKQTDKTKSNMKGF
Sequence of Cyclin-dependent kinase 1 (Homo sapiens) (P06493 whole entry, looked up): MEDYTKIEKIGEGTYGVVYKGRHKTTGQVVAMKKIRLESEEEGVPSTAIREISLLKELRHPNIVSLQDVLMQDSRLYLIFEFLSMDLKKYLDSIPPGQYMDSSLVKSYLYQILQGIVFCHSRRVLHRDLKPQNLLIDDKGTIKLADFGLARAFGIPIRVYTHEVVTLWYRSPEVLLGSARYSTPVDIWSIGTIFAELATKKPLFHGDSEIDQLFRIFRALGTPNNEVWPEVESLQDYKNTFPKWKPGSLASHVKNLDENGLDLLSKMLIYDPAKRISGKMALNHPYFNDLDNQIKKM
Sequence of Casein kinase I isoform gamma-1 (Homo sapiens) (Q9HCP0 whole entry, looked up, canonical isoform): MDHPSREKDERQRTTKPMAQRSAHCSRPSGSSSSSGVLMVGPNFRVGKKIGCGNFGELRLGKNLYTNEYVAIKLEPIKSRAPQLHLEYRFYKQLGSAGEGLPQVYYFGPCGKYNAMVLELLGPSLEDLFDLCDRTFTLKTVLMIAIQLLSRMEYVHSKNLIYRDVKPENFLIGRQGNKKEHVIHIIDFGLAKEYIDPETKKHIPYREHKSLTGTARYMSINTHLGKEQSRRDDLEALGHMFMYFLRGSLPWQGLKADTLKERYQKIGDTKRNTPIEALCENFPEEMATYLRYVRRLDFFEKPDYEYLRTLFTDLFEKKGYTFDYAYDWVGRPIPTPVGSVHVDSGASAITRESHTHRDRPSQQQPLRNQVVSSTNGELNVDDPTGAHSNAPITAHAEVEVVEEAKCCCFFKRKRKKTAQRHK
Sequence of Casein kinase I isoform gamma-2 (Homo sapiens) (P78368 whole entry, looked up, canonical isoform): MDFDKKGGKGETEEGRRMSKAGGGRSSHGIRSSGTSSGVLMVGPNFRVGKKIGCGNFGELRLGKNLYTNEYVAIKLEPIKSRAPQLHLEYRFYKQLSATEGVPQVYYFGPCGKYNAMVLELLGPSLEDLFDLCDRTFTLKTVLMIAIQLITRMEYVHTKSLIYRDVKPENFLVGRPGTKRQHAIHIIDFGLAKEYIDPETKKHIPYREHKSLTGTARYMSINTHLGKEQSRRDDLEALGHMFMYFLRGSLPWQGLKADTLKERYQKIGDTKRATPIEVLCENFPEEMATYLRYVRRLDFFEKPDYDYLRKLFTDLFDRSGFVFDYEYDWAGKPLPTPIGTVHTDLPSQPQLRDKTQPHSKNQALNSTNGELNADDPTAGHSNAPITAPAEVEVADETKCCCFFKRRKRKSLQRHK

Compound CCn1c(-c2nonc2N)nc2ccncc21 has an inhibition [1] of 1.82%, an inhibition [2] of 2.36% and an inhibition [3] of 1.75%. It also gave an inhibition [4] of 0.59%, an inhibition [5] of -0.93% and an inhibition [6] of 0.34%. The inhibition [7] was 1.43%, the inhibition [8] was 0.65% and the inhibition [9] was -0.84%. It also gave an inhibition [10] of 0.24%, an inhibition [11] of 0.81% and an inhibition [12] of -0.09%. For the same compound, the inhibition [13] was 1.21%, the inhibition [14] was 0.77% and the inhibition [15] was 1.88%. It also gave an inhibition [16] of 1.3%, an inhibition [17] of 4.47% and an inhibition [18] of 1.11%. The inhibition [19] was 4.8% and the inhibition [20] was 2.26%.

Work on CCn1c(-c2nonc2N)nc2c(C#CC(C)(C)O)nc(CN3CCCC3)cc21 yielded an inhibition [1] of 9.67%, an inhibition [2] of 0.35% and an inhibition [3] of 9.75%. The inhibition [4] was -1.26%, the inhibition [5] was -0.69% and the inhibition [6] was -1.27%. The inhibition [7] was -0.92%, the inhibition [8] was -0.23% and the inhibition [9] was 0.92%. For the same compound, the inhibition [10] was -0.27%, the inhibition [11] was 0.03% and the inhibition [12] was -1.33%. For the same compound, the inhibition [13] was 0.33%, the inhibition [14] was 1.45% and the inhibition [15] was 2%. For the same compound, the inhibition [16] was 2.04%, the inhibition [17] was -0.71% and the inhibition [18] was 0.5%. For the same compound, the inhibition [19] was 1.53% and the inhibition [20] was 2.36%.

CNC(=O)c1cncc(/C=C/c2c(Cl)cccc2Cl)c1 gave an inhibition [1] of 4.76%, an inhibition [2] of 3.51% and an inhibition [3] of 4.44%. For the same compound, the inhibition [4] was 1.15%, the inhibition [5] was 3.45% and the inhibition [6] was 2.31%. For the same compound, the inhibition [7] was 6.99%, the inhibition [8] was 4.49% and the inhibition [9] was 6.18%. The inhibition [10] was 2.94%, the inhibition [11] was 7.62% and the inhibition [12] was 1.61%. It also gave an inhibition [13] of 4.59%, an inhibition [14] of -1.13% and an inhibition [15] of -0.82%. The inhibition [16] was 0.92%, the inhibition [17] was -0.22% and the inhibition [18] was -0.41%. For the same compound, the inhibition [19] was 3.85% and the inhibition [20] was -4.75%.

CC1=C(C(=O)Nc2ccc3[nH]ncc3c2)C(c2ccc(F)cc2)NC(=O)N1 (stereo not given) was tested, and the inhibition [1] was 3.11%, the inhibition [2] was 1.04% and the inhibition [3] was 1.21%. It also gave an inhibition [4] of 1.2%, an inhibition [5] of 1.4% and an inhibition [6] of 0.46%. It also gave an inhibition [7] of 1.43%, an inhibition [8] of 1.54% and an inhibition [9] of 2.31%. For the same compound, the inhibition [10] was 1.41%, the inhibition [11] was 1.77% and the inhibition [12] was 0.29%. The inhibition [13] was 0.47%, the inhibition [14] was 0.21% and the inhibition [15] was -0.93%. The inhibition [16] was 3.84%, the inhibition [17] was 7.76% and the inhibition [18] was 2.47%. It also gave an inhibition [19] of 9.24% and an inhibition [20] of 3.12%.

Compound CN1CCC(C(=O)Nc2n[nH]c3nnc(-c4ccccc4)cc23)CC1 has an inhibition [1] of 3.05%, an inhibition [2] of 5.87% and an inhibition [3] of 6.95%. It also gave an inhibition [4] of 3.85%, an inhibition [5] of 6.08% and an inhibition [6] of 2.13%. It also gave an inhibition [7] of 4%, an inhibition [8] of 5.08% and an inhibition [9] of 5.43%. For the same compound, the inhibition [10] was 3.51%, the inhibition [11] was 6.16% and the inhibition [12] was 2.15%. It also gave an inhibition [13] of 4.71%, an inhibition [14] of 1.44% and an inhibition [15] of 9.39%. It also gave an inhibition [16] of 1.83%, an inhibition [17] of 5.99% and an inhibition [18] of 5.55%. For the same compound, the inhibition [19] was 7.79% and the inhibition [20] was 5.12%.

COC(=O)Nc1nc2cc(Oc3cccc(NC(=O)Nc4cc(C(F)(F)F)ccc4F)c3)ccc2[nH]1 was tested, and the inhibition [1] was 4.23%, the inhibition [2] was -0.26% and the inhibition [3] was -0.63%. The inhibition [4] was -0.42%, the inhibition [5] was -1.58% and the inhibition [6] was -1.03%. For the same compound, the inhibition [7] was -0.8%, the inhibition [8] was 0.24% and the inhibition [9] was 0.48%. The inhibition [10] was -0.21%, the inhibition [11] was -0.35% and the inhibition [12] was -2.32%. For the same compound, the inhibition [13] was -1.3%, the inhibition [14] was 2.66% and the inhibition [15] was 0.7%. The inhibition [16] was 0.37%, the inhibition [17] was -0.89% and the inhibition [18] was 0.62%. For the same compound, the inhibition [19] was 1.21% and the inhibition [20] was -0.22%.

— ChEMBL document CHEMBL1961873, “Compounds: GSK PKIS; Assays: Nanosyn kinase panel” (2012)
